Results filed as inconclusive are left out. Entries that show only a call come without a potency. The source holds several records for some structures; these can differ, active in one and inactive in another. Activity calls are given as the source filed them. Calls follow the shape of the dose curve; as a rule, active = well fitted inhibition curve with a large enough effect; inconclusive = small, poorly fitted or top-dose-only effect; inactive = no such curve, though single readings can be large or run the other way.
Potency is read from the fitted curve at half-maximal effect.

The target in the assay is M-phase phosphoprotein 8 (Homo sapiens) (UniProt Q99549). The experiment in a line: qHTS Validation Assay for Inhibitors for MPP8 Chromodomain Interactions with Methylated Histone Tails (AID 488949). Also: nearly all actives have a fitted effect of over 55% in size. Particulars: AlphaScreen MPP8 binding to H3K9me3 peptide; series mostly up to 57.1 µM. The text has this: As our understanding of epigenetics expands, it is becoming clear that players in this field are potential targets for drug development. This area of epigenetic therapy has established applications for the treatment of cancer and neurological diseases. We have been involved in this field for a number of years and have performed high-throughput screens to identify the first small molecule inhibitors of protein methyltransferases. These methyltransferases target multiple substrates, and thus regulate many arms of an epigenetic pathway. The methylation of different substrates often generates docking sites for effector proteins that harbor binding domains (chromo, tudor, PHD, MBT and ANK repeats). It has been proposed that the binding sites generated for different proteins by these post-translational modifcations mediate downstream effects on chromatin. Consistent with this theory, di- and tri-methylation of histone H3K9 facilitates the binding of heterochromatin protein HP1. The HP1 protein harbors a chromodomain that is responsible for the methyl-dependent interaction between HP1 and lysine 9 of histone H3. HP1 was first described in flies as a heterochromatin associated protein that can regulate gene silencing. It harbors a chromodomain that binds H3K9me3. In addition, it harbors a chromoshadow domain that interacts with a large number of proteins that are involved in heterochromatin formation and gene repression. There are three highly related HP1 isoforms. All three variants are associated with pericentric heterochromatin and it is not clear whether they have specific or redundant functions. MPP8 is also involved in the repression of gene in euchromatic regions (unpublished data) and like HP1 its chromodomain binds H3K9me3. MPP8 harbors an ankyrin repeat region that is likely involved in binding and recruiting interacting proteins with transcriptional repressive function, much like the chromoshadow domain of HP1 does. We hypothesize that by inhibiting specific protein-protein interactions we will be able to develop compounds that block a single arm of an epigenetic pathway. The specificity attained by blocking a single protein-protein interaction will be far greater than that attained by blocking the enzyme that regulates one of many interactions. Low-affinity protein-protein interactions (Kd in the single- to double-digit micromolar range) such as those discussed here have been very difficult to assay by traditional techniques such as fluorescence polarization or fluorescence resonance energy transfer. We have developed a sensitive chemiluminescence-based assay (Quinn, et al. 2009), which serves as the starting point for this project. The following is a validation assay to identify lead compounds that can block methyl-dependent protein-protein interactions (specifically MPP8), which can be used as probes to analyze these methyl-driven interactions and perhaps even developed into targeted epigenetic therapies. Assay Provider: Mark T. Bedford, MD Anderson Screening Center PI: Austin, C.P. Screening Center: NIH Chemical Genomics Center [NCGC]
M-phase phosphoprotein 8 (Homo sapiens), sequence (Q99549 whole entry, looked up): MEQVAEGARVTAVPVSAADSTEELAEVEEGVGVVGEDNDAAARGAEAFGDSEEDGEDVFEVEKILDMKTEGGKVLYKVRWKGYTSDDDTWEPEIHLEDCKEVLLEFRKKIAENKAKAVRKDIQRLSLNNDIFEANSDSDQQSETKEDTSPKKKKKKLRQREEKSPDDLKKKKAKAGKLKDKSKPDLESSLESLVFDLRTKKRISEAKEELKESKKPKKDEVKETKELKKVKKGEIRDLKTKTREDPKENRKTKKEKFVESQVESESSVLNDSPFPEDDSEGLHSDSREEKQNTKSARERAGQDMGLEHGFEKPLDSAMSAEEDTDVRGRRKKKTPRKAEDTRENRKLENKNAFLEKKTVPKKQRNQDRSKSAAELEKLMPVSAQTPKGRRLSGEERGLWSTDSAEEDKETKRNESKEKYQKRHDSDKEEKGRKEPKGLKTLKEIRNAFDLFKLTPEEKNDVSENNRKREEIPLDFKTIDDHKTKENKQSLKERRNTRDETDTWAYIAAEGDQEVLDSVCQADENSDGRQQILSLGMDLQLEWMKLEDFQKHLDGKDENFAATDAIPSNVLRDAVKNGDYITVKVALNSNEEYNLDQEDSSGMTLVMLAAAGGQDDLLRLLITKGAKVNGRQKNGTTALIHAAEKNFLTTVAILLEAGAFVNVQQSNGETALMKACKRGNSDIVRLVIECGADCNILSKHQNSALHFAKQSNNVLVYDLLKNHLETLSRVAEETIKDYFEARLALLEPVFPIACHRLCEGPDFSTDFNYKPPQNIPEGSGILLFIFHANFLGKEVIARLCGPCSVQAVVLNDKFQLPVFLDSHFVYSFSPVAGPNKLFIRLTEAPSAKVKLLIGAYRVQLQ
To each well, 2 uL of MPP8 protein (final 50 nM) and 1 uL biotinylated histone peptide trimethylated at Lys9 [b-H3(1-18)K9me3] (final 50 nM) was added in 1x PBS buffer, pH 7.4, containing 0.01% Tween-20 using a nanoliter dispenser. Formation of a protein-peptide complex proceeded at room temperature for 30 min. A Kalypsys pin-tool was employed to transfer 23 nL of library compound solution in DMSO to each well. Aurintricarboxylic acid (ATA) was used as an intraplate control with a 12-point titration in duplicate. Following a 30 min incubation of the protein-peptide complex with compounds at room temperature, a mixture of 40 ug/mL each streptavidin-coated donor and nickel chelate acceptor AlphaScreen beads (final 10 ug/mL) was added in a 1 uL dispense for a final volume of 4 uL. Plates were incubated protected from the light for 30 min at room temperature. […]
(qHTS replaces the single test concentration by a dilution series.)
For the compound `NC/C=C/C(=O)O`, the Potency result was “inactive”.

As for `Nc1c2c(nc3ccccc13)CCCC2O` (stereo not given), the Potency result is “inactive”.

`CCOC(=O)C1=C(C)NC(C)=C(C(=O)OC)C1c1cccc([N+](=O)[O-])c1` (stereo not given): the Potency result is “inactive”.

Regarding `NC1=NCC2c3ccccc3Cc3ccccc3N12` (stereo not given), the Potency result was “inactive”.

For `CN(C)C(=O)Oc1cccc([N+](C)(C)C)c1`, the Potency entry was “inactive”.

For `CCn1cc(C(=O)O)c(=O)c2cc3c(cc21)OCO3`, the Potency entry is “inactive”.

Take `Cc1cccc(C)c1NC(=O)C(C)N` (stereo not given): the Potency entry is “inactive”.

With `CSc1ccc(C(=O)c2[nH]c(=O)[nH]c2C)cc1`, the Potency result is “inactive”.

For `CCO/C([O-])=N/c1c[n+](N2CCOCC2)no1`, the Potency entry is “inactive”.

Take `C[N+](C)(C)CCCCCCCCCC[N+](C)(C)C`: the Potency result is “inactive”.

Consider `COCCOC(=O)C1=C(C)NC(C)=C(C(=O)OC(C)C)C1c1cccc([N+](=O)[O-])c1` (stereo not given), for which the Potency entry is “inactive”.

`NC(=O)c1cn(Cc2c(F)cccc2F)nn1`: the Potency entry is “inactive”.

On to `CC(=O)[C@]1(O)Cc2c(O)c3c(c(O)c2[C@@H](O[C@H]2C[C@H](N)[C@H](O)[C@H](C)O2)C1)C(=O)c1ccccc1C3=O`, for which the Potency is 28.2 µM (active).

As to `CCCCNc1c(C(=O)OCC)c(C)nc2c1cnn2CC`, the Potency entry is “inactive”.

`C[C@]12C=CC(=O)C=C1CC[C@H]1[C@@H]3C[C@@H](O)[C@](O)(C(=O)CO)[C@@]3(C)C[C@H](O)[C@@]12F`: the Potency entry was “inactive”.

For `COc1cc2c(cc1OC)-c1cc(=Nc3c(C)cc(C)cc3C)n(C)c(=O)n1CC2`, the Potency was 39.8 µM (active) and inactive.

In the case of `Cc1scc2c1N(C(=O)CN1CCN(C)CC1)c1ccccc1NC2=O`, the Potency result is “inactive”.

Consider `CC(C(=O)O)c1ccc(CC2CCCC2=O)cc1` (stereo not given), for which the Potency result was “inactive”.

Turning to `C#CCN(C)CCCOc1ccc(Cl)cc1Cl`, the Potency entry is “inactive”.

As for `CCN(CC)CCCN(c1ccccc1)C1Cc2ccccc2C1`, the Potency result was “inactive”.

As for `O=C(O)CN(CCN(CC(=O)O)CC(=O)O)CCN(CC(=O)O)CC(=O)O`, the Potency result was “inactive”.

For the compound `CCN(CC)CCOCCOC(=O)C1(c2ccccc2)CCCC1`, the Potency entry was “inactive”.

Consider `C[n+]1cc2c3c(ccc2c2ccc4cc5c(cc4c21)OCO5)OCO3`, for which the Potency is 31.6 µM (active) and inactive.

On to `C[C@]12CCC(=O)C=C1CC[C@@H]1[C@@H]2CC[C@@]2(C)[C@H]1CC[C@]2(O)C(=O)CO`, for which the Potency entry was “inactive”.

Regarding `O=C(O)CCCCCCCC(=O)O`, the Potency result is “inactive”.

`CO[C@@]1(NC(=O)CSCC#N)C(=O)N2C(C(=O)O)=C(CSc3nnnn3C)CS[C@@H]21`: the Potency entry was “inactive”.

For the compound `FC(F)(F)c1ccccc1-n1ccnc1`, the Potency entry is “inactive”.

With `CNC1(C)C2CCC(C2)C1(C)C` (stereo not given), the Potency entry was “inactive”.

Take `NC(=O)c1ncn([C@@H]2O[C@H](CO)[C@@H](O)[C@H]2O)c1O`: the Potency result is “inactive”.

As for `CN(C(=O)CCCOc1ccc2[nH]c(=O)ccc2c1)C1CCCCC1`, the Potency result was “inactive”.

For `CC(=O)Oc1cc(C(C)C)c(OCCN(C)C)cc1C`, the Potency entry is “inactive”.

As for `CCC(=O)c1ccc2c(c1)N(CCCN(C)C)c1ccccc1S2`, the Potency entry is “inactive”.

As for `COc1ccc2c(c1OC)C(=O)O[C@@H]2[C@H]1c2c(cc3c(c2OC)OCO3)CCN1C`, the Potency entry was “inactive”.

With `CC(C)(C)c1ccc(C(=O)CCCN2CCC(OC(c3ccccc3)c3ccccc3)CC2)cc1`, the Potency result was “inactive”.

As for `C[N+](C)(C)CCOC(=O)CCC(=O)OCC[N+](C)(C)C`, the Potency result is “inactive”.

As to `O=C(CCCN1CCC(O)(c2cccc(C(F)(F)F)c2)CC1)c1ccc(F)cc1`, the Potency entry is “inactive”.

As to `CN1CCN(CC(=O)N2c3ccccc3C(=O)Nc3cccnc32)CC1`, the Potency entry was “inactive”.

For the compound `CC(=O)Nc1nnc(S(N)(=O)=O)s1`, the Potency entry was “inactive”.

Consider `N[C@@H](COP(=O)(O)O)C(=O)O`, for which the Potency result is “inactive”.

Regarding `CCCNC(C)C(=O)Nc1ccccc1C` (stereo not given), the Potency entry was “inactive”.

Values taken from PubChem BioAssay (NCATS).
